Bioassay records (PubChem)
Pf growth 48h: inhibits P. falciparum growth in the first generation, 48 h; Potency, µM (top dose mostly 28.7 µM), for the others: top-dose activity change, negative = inhibition, hits mostly inhibitors; actives 5.9% (n = 310,000); P. falciparum luciferase growth in erythrocytes, 48 h; note: potency is the fitted concentration of half-maximal effect; % is set by controls: 0 for no effect and ±100 for the full control effect
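Luminescence readout; reporter = integrated firefly luciferase in P. falciparum. RBC culture at 2% hematocrit, 0.1% parasitemia final, 37 C/5% CO2; decreased signal taken as growth inhibition.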
Pf growth 96h: P. falciparum growth inhibition at 96 hours. Potency, µM (doses to about 28.7 µM), for the others: at the top dose activity change, negative = inhibition, actives largely listed as inhibitors. P. falciparum luciferase reporter growth, 96 h. actives 6.9% (n = 320,000). AID 504834; note: potency is the fitted concentration of half-maximal effect; % is set by controls: 0 for no effect and ±100 for the full control effect
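Delayed-death screen, second-generation endpoint: infected erythrocytes, 2% hematocrit, 0.05% parasitemia final; 96 hours at 37 C, 5% CO2; luciferase detection reagent; luminescence decrease equals reduced growth.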
Sm TGR block: inhibitors of Schistosoma mansoni thioredoxin glutathione reductase | Q962Y6 | actives 3% (n = 360,000) | purified TGR, DTNB reduction, TNB absorbance 405 nm | Potency, µM (top dose mostly 114 µM), without a hit: at the highest dose activity change, negative = inhibition, hits mostly inhibitors | AID 485364; note: potency is the fitted concentration of half-maximal effect; % is set by controls: 0 for no effect and ±100 for the full control effect; nearly all actives have a fitted effect of over 60% in size
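First, TGR (20 nM dispensed) and NADPH were mixed with compound. Second, a 15 min room-temperature incubation followed. Third, further NADPH and then DTNB were added to start the reaction. Finally, TNB absorbance was monitored kinetically.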
SARS PLP yeast: blocks SARS-CoV papain-like protease in a yeast assay; AID 485353; S. cerevisiae expressing SARS-CoV PLpro, growth rescue; Potency, µM (highest dose often 32.9 µM), without a hit: at the highest dose activity, positive = growth rescue, most hits filed as activators; actives 0.19% (n = 330,000); calls by dose curve; note: potency is the fitted concentration of half-maximal effect; 0% is about no effect; nearly all actives have a fitted effect of over 55% in size
HCMV antiviral: blocks human cytomegalovirus replication; HFF cells, HCMV-luciferase reporter, 72 h; active compounds read low; activity change, negative = inhibition, % at 57.5 µM; actives 4.5% (n = 410,000); AID 1259415; in the data active = activity change below about -60%; inconclusive = no clear call, values can overlap the other calls; inactive = above about -39%; note: % is set by controls: 0 for no effect and ±100 for the full control effect
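Luciferase read-out from HCMV-luciferase-infected HFFs (MOI 1 PFU/cell) 72 h post infection at 37C; compounds added after 16 h cell attachment; activity normalized between buffer-only basal and Salinomycin (10uM) inhibitor controls.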
HCV inh: HCV inhibition; Potency, µM (titrated, usually from 41.8 µM), for inactives: top-dose activity change, negative = inhibition, usual class: inhibitors; Huh7.5.1 HCVcc-Cre infection, luciferase reporter, 44 h; actives 3.4% (n = 340,000); note: potency is the fitted concentration of half-maximal effect; % is set by controls: 0 for no effect and ±100 for the full control effect
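After 44 h co-culture of compound, cells and HCVcc-Cre (~0.5 moi), substrate is added for 15 min at room temperature and luciferase measured over 15 sec. Cells were seeded at 1,000/well and pre-cultured 4 h.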
Starred values were filed as active, the others as inactive; ? = inconclusive; · = not tested or not shown; [ ] = another dose, or the depositor's remark. Most compounds without a hit are left out; they make up all but 15% or so of the library. Unless noted, calls come from the whole dose curve; as a rule, active = well fitted curve in the direction sought with a large enough effect; inconclusive = small, poorly fitted or top-dose-only effect, or another doubt; inactive = no such curve, though single readings can be large; an effect the other way counts as inactive or inconclusive.

SMILES	Pf growth 48h	Pf growth 96h	Sm TGR block	SARS PLP yeast	HCMV antiviral	HCV inh
Cc1nnsc1C(=O)NC1CCCc2c1cnn2-c1ccccc1F (centres undefined)	32.0%	-15.3%	-25.3%	3.4%	-87.4*	?
COc1ccc(N=N/C(=C\O)C(=O)c2cccs2)cc1	193.2%	76.8%	12.0%	-5.2%	-92.5*	-9.9%
Cc1ccc(NS(=O)(=O)c2ccc(NC(=O)c3cccc(NC(=O)C(C)C)c3)cc2)cc1	17.1%	1.65µM*	0.0%	5.9%	-34.3	10µM*
COc1ccc(N2CCN(C(CNC(=O)C(=O)NC3CC3)c3ccco3)CC2)cc1 (centres undefined)	18.6%	22.6%	0.6%	1.3%	-18.8	25.9%
CCCOc1ccc(N)cc1N	-12.2%	-9.3%	1.78µM*	-14.1%	0.3	-8.1%
COc1ccc(OC)c(S(=O)(=O)NC(=O)C2(C)CCN2C(=O)Cc2ccccc2Cl)c1 (centres undefined)	·	·	·	·	7.9	·
CC(C)CCn1c(N2CCC(C(N)=O)CC2)nc2c1c(=O)[nH]c(=O)n2C	·	?	0.0%[11.4 µM]	2.0%	-93.7*	19.9%
Cc1ccc2c(c1)C1CN(C)CCC1N2C(=O)c1ccc(Br)o1 (centres undefined)	·	9.1%	?	7.6%	53.4	4.2%
Cc1ccc(C)c(NC(=O)CN(C)C(=O)C2=NNC(=O)CC2)c1	·	·	·	-7.5%	-16.1	6.2%
Cn1c(=O)c2c(nc(NCCO)n2CCc2ccccc2)n(C)c1=O	6.6%	10.4µM*	0.8%	0.0%	?	?
COC(=O)c1ccc(C2C(C(=O)c3cc4ccccc4o3)=C(O)C(=O)N2c2cc(C)on2)cc1 (centres undefined)	9.28µM*	7.38µM*	-34.3%	-0.3%	-7.8	19.9%
CCC(=O)Nc1ccc(C(=O)OCc2ccccc2)cc1	17.1%	8.1%	11.4%	-4.4%	-14.6	-0.5%
Nc1ccc(Cc2ccc([N+](=O)[O-])cc2)cc1	·	·	·	·	-64.2*	-23.7%
O=C(NC1CCN(Cc2ccccc2)CC1)c1cccc(S(=O)(=O)Nc2ccc(SC(F)F)cc2)c1	·	·	·	2.8%	-29.6	2.82µM*
Cc1nn(-c2ccccc2)c(N)c1Sc1cccc([N+](=O)[O-])c1	?	5.3%	-3.7%	-8.0%	-76.4*	?
COc1ccc2cc(/C(C)=N/NC(=S)Nc3cc(S(=O)(=O)N4CCOCC4)ccc3N3CCOCC3)ccc2c1	1.47µM*	?	·	0.7%	·	·
COc1ncccc1-c1nnn(-c2ccc(Cl)nc2)n1	102.2%	140.5%	25.1µM*	12.3%	99.5	10.1%
N#Cc1cccc(NC(=O)CSc2nnc(C3CC3)n2C2CC2)c1	8.8%	1.9%	0.9%	3.8%	?	-8.4%
COCCn1c(N2CCCC2)nc2c1c(=O)[nH]c(=O)n2C	13.1µM*	49.9%	-18.0%	-2.5%	-5.6	12.8%
Cc1ccc2c(c1)C1CN(C)CCC1N2C(=O)c1ccc(Cl)c(S(=O)(=O)N2CCOCC2)c1 (centres undefined)	?	?	-14.0%	1.9%	-16.2	8.5%
O=C(NCc1cccs1)C(=O)NCC(c1ccco1)N1CCN(c2ccc(F)cc2)CC1 (centres undefined)	?	?	0.9%	-3.8%	-31.9	22.4µM*
COCCNC(=O)CS(=O)Cc1nc(-c2ccccc2C)oc1C (centres undefined)	·	-15.8%	39.8µM*	4.5%	-34.6	6.1%
COc1cc(C(=O)NCC2CCCO2)ccc1OCc1ccc(Cl)cc1Cl (centres undefined)	11.7µM*	11.7µM*	-3.3%	1.6%	-37.1	?
CCNC(=O)C1(C)CCCN(C(=O)c2cccnc2Oc2ccccc2)C1 (centres undefined)	·	·	·	·	-20.6	·
CCc1ccn2cc(-c3cc(-c4ccccc4)no3)nc2c1	-83.4%	-7.1%	25.9%	-4.1%	-95.3*	10µM*
SMILES	Pf growth 48h	Pf growth 96h	Sm TGR block	SARS PLP yeast	HCMV antiviral	HCV inh
COC(=O)c1ccc(C2C(C(=O)c3cc4ccccc4o3)=C(O)C(=O)N2CCCN(C)C)cc1 (centres undefined)	4.4%	37.8%	11.2µM*	-3.4%	6.6	5.9%
Cc1nc(-c2cc(-c3nc(-c4ccc(C(F)(F)F)cc4)no3)no2)cs1	0.657µM*	3.0%	5.8%	1.3%	28.5	20.0%
O=C(Nc1ccc(NC(=O)N2CCN(c3ccccc3O)CC2)cc1)N1CCN(c2ccccc2O)CC1	?	5.86µM*	-1.3%	0.2%	6.0	-20.0%
Cc1ccccc1CS(=O)(=O)Cc1ccc(C(=O)NCCc2ccccc2)o1	?	-8.0%	?	?	-7.4	-5.1%
CCN1C(=O)S/C(=C/c2cn(C)c3ccccc23)C1=O	20.6%	?	-0.3%	24.6%	57.7	-13.6%
Cc1ccc2c(c1)C1CN(C)CCC1N2C(=O)c1cn(-c2ccccc2)nc1-c1ccccc1 (centres undefined)	13.1µM*	?	8.8%	1.1%	-10.8	?
O=C(Cc1ccccc1)Nc1ccccc1C(=O)NCC1CCCO1 (centres undefined)	-7.8%	13.1µM*	5.9%	2.7%	·	19.3%
O=S(=O)(Nc1ccc(F)cc1F)c1ccc(-n2cccn2)cc1	·	·	0.2%	·	-6.8	·
Nc1ccc(Cc2ccc(N)cc2)cc1	·	·	·	·	2.8	1.0%
CCc1cc(Cl)c(OC)c(C(=O)NC[C@@H]2CCCN2CC)c1O	·	·	·	·	-29.2	5.01µM*
CCCNc1nc2c(c(=O)[nH]c(=O)n2C)n1CCCc1ccccc1	·	14.8%	-0.4%[11.4 µM]	-6.0%	20.2	-2.7%
CC(C)(C)c1ccc(C(=O)NNC(=S)NCC2CCCO2)cc1 (centres undefined)	18.2%	21.3%	8.4%	26.3%	13.7	-2.5%
Cc1cc(C(=O)COC(=O)c2ccc(O)cc2O)c(C)n1-c1ccc(OC(F)F)cc1	9.28µM*	?	-11.5%	-3.6%	-63.4*	10µM*
CCCCCNC(=O)C(c1ccc(OC)cc1)n1c(=O)c(-c2cc3ccccc3[nH]2)nc2ccccc21 (centres undefined)	·	·	·	·	13.5	·
Cc1cc(CCNC=O)c(C)c2c1oc1ccccc12	·	·	·	·	59.0	?
Cc1cccc(C)c1OCCCn1ccnc1	?	-13.0%	8.3%	0.4%	-18.2	2.5%
O=C1Nc2c(c(=O)[nH]c(=O)n2-c2ccccc2)C1(NS(=O)(=O)c1ccc(Cl)cc1)C(F)(F)F (centres undefined)	·	·	1.1%	·	16.2	·
CCOC(=O)Cn1c(N2CCOCC2)nc2c1c(=O)[nH]c(=O)n2C	-7.0%	11.7µM*	2.2%	0.3%	-21.5	12.2%
O=C(NCC1CCCO1)c1cc([N+](=O)[O-])ccc1N1CCC(Cc2ccccc2)CC1 (centres undefined)	11.7µM*	?	4.5%	-15.7%	0.0	-25.9%
CC1(CCl)CN1S(=O)(=O)c1ccccc1 (centres undefined)	6.1%	4.1%	39.8µM*	-0.8%	0.0	-5.8%
CC(C)=CCCC(C)=CCN1C(=O)CN(C)C1=O	·	·	·	·	-39.0	·
CC1CN(C(=O)c2ccc(COc3ccc(C(C)C)cc3)o2)CC(C)O1 (centres undefined)	23.3%	-5.4%	39.8µM*	-0.4%	52.6	-7.9%
CC(=O)O[C@H]1C(=O)[C@@]2(C)C([C@H](OC(=O)c3ccccc3)[C@]3(O)C[C@H](OC(=O)[C@H](O)[C@@H](NC(=O)c4ccccc4)c4ccccc4)C(C)=C1C3(C)C)[C@]1(OC(C)=O)CO[C@@H]1C[C@H]2O (some centres undefined)	?	?	1.0%	-2.1%	-11.0	?
